Test results taken from PubChem BioAssay AID1159580 (chemical genetic matrix, 2015).
“And” between values parts separate entries of the source, which are not always exact repeats. Identical values can stand only once. The whole screen tested about 5,500 compounds, of which about 2,000 (36%) were called active. Not shown: some 18% with an inconclusive outcome. No stated cut-off is given here; in the data, active means normalized growth mostly below about 0.91 (no sharp cut-off); inconclusive means no clear call, values can overlap the other calls; inactive means mostly above about 0.92. Some of the results follow.

Test: chemical genetic growth profiling, strain panel (AID 1159580);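 further: tested at 20 µM; growth read once vehicle control cultures reached saturation at 30 °C; 1 = growth at the plate median or of vehicle wells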
Conditions: S. cerevisiae deletion strains, growth OD

Measured: normalized growth

C=C(C)[C@H]1Cc2c(ccc3c2O[C@@H]2COc4cc(OC)c(OC)cc4[C@@H]2C3=O)O1
inactive: locus YAL013W, strain DEP1, stronger effect = lower value 1.01 | locus YAL021C, strain ccr4, stronger effect = lower value 0.993 | locus YAL026C, strain drs2, stronger effect = lower value 0.962 | locus YAL030W, strain snc1, stronger effect = lower value 0.982 | locus YBL061C, strain skt5, stronger effect = lower value 0.994 | locus YBR021W, strain FUR4, stronger effect = lower value 0.975 | locus YBR023C, strain chs3, stronger effect = lower value 0.962 | locus YBR171W, strain sec66, stronger effect = lower value 0.979 | locus YBR229C, strain ROT2, stronger effect = lower value 1.01 | locus YBR231C, strain swc5, stronger effect = lower value 1 | locus YBR279W, strain paf1, stronger effect = lower value 1.06 | locus YCL011C, strain gbp2, stronger effect = lower value 0.936 | locus YCL016C, strain dcc1, stronger effect = lower value 0.926 | locus YCL029C, strain bik1, stronger effect = lower value 1.03 | locus YCL061C, strain MRC1, stronger effect = lower value 1 | locus YCL069W, strain vba3, stronger effect = lower value 0.997 | locus YCR088W, strain abp1, stronger effect = lower value 1.03 | locus YDL005C, strain med2, stronger effect = lower value 0.99 | locus YDL035C, strain GPR1, stronger effect = lower value 0.956 | locus YDL040C, strain nat1, stronger effect = lower value 0.986 | locus YDL074C, strain BRE1, stronger effect = lower value 0.926 | locus YDL101C, strain DUN1, stronger effect = lower value 0.992 | locus YDL185W, strain tfp1, stronger effect = lower value 1.02 | locus YDL192W, strain arf1, stronger effect = lower value 1.02 | locus YDR001C, strain nth1, stronger effect = lower value 1.01 | locus YDR069C, strain doa4, stronger effect = lower value 0.991 | locus YDR101C, strain arx1, stronger effect = lower value 1 | locus YDR137W, strain rgp1, stronger effect = lower value 0.853 | locus YDR159W, strain sac3, stronger effect = lower value 0.984 | locus YDR162C, strain NBP2, stronger effect = lower value 0.966 | locus YDR195W, strain ref2 1.13 | locus YDR297W, strain sur2, stronger effect = lower value 0.966 | locus YDR318W, strain mcm21, stronger effect = lower value 1 | locus YDR334W, strain swr1, stronger effect = lower value 1.04 | locus YDR335W, strain msn5, stronger effect = lower value 1 | locus YDR388W, stronger effect = lower value 1.01 | locus YDR392W, strain spt3, stronger effect = lower value 0.762 | locus YDR502C, strain sam2, stronger effect = lower value 1 | locus YEL003W, strain gim4, stronger effect = lower value 0.981 | locus YEL037C, strain rad23, stronger effect = lower value 1.02 | locus YEL061C, strain CIN8 (second series), stronger effect = lower value 1.03 | locus YEL061C, strain CIN8, stronger effect = lower value 1 | locus YER015W, strain faa2, stronger effect = lower value 0.982 | locus YER016W, strain bim1, stronger effect = lower value 0.986 | locus YER111C, strain swi4, stronger effect = lower value 1.02 | locus YER155C, strain BEM2 (second series), stronger effect = lower value 1.07 | locus YER155C, strain BEM2, stronger effect = lower value 1 | locus YER167W, strain BCK2, stronger effect = lower value 0.966 | locus YFR010W, strain ubp6, stronger effect = lower value 1.01 | locus YGL078C, strain dbp3, stronger effect = lower value 1.01 | locus YGL086W, strain mad1, stronger effect = lower value 0.993 | locus YGL167C, strain pmr1, stronger effect = lower value 0.97 | locus YGL173C, strain kem1, stronger effect = lower value 0.98 | locus YGL227W, strain vid30, stronger effect = lower value 1.01 | locus YGL240W, strain doc1, stronger effect = lower value 0.999 | locus YGL248W, strain PDE1, stronger effect = lower value 0.993 | locus YGL253W, strain hxk2, stronger effect = lower value 0.964 | locus YGR135W, strain pre9, stronger effect = lower value 0.996 | locus YGR229C, strain SMI1, stronger effect = lower value 0.924 | locus YGR252W, strain gcn5, stronger effect = lower value 0.914 | locus YHR013C, strain ard1, stronger effect = lower value 1 | locus YHR027C, strain rpn1, stronger effect = lower value 0.975 | locus YHR030C, strain SLT2, stronger effect = lower value 1.01 and 0.915 | locus YHR079C, strain IRE1 (second series), stronger effect = lower value 1.02 | locus YHR079C, strain IRE1, stronger effect = lower value 0.95 | locus YHR094C, strain hxt1, stronger effect = lower value 1.02 | locus YHR129C, strain ARP1, stronger effect = lower value 1.01 | locus YHR142W, strain chs7, stronger effect = lower value 0.972 | locus YHR200W, strain rpn10, stronger effect = lower value 0.996 | locus YIL066C, strain RNR3, stronger effect = lower value 0.968 | locus YIL073C, strain SPO22, stronger effect = lower value 1.04 | locus YIL125W, strain kgd1, stronger effect = lower value 1.01 | locus YIR030C, strain dcg1, stronger effect = lower value 1.02 | locus YJL092W, strain hpr5, stronger effect = lower value 1.01 | locus YJL095W, strain BCK1 (second series), stronger effect = lower value 0.967 | locus YJL095W, strain BCK1, stronger effect = lower value 0.958 and 0.936 | locus YJL115W, strain asf1, stronger effect = lower value 1.02 | locus YJL129C, strain trk1, stronger effect = lower value 0.901 | locus YJL134W, strain LCB3, stronger effect = lower value 1.01 | locus YJL154C, strain vps35, stronger effect = lower value 1 | locus YJL166W, strain qcr8, stronger effect = lower value 0.932 | locus YJL168C, strain set2, stronger effect = lower value 1.04 | locus YJL187C, strain SWE1 (second series), stronger effect = lower value 0.982 | locus YJL187C, strain SWE1, stronger effect = lower value 0.993 | locus YJR043C, strain POL32, stronger effect = lower value 0.973 | locus YJR066W, strain TOR1, stronger effect = lower value 0.851 | locus YJR075W, strain HOC1, stronger effect = lower value 0.983 | locus YKL009W, strain mrt4, stronger effect = lower value 1.03 | locus YKL068W, stronger effect = lower value 1 | locus YKL085W, strain MDH1 (second series), stronger effect = lower value 1 | locus YKL085W, strain MDH1, stronger effect = lower value 1 | locus YKL160W, strain elf1, stronger effect = lower value 0.95 | locus YKL190W, strain CNB1, stronger effect = lower value 1 | locus YKR001C, strain vps1, stronger effect = lower value 0.947 | locus YKR026C, strain gcn3, stronger effect = lower value 1 | locus YKR091W, strain srl3, stronger effect = lower value 0.991 | locus YLL001W, strain dnm1, stronger effect = lower value 0.983 | locus YLL026W, stronger effect = lower value 0.976 | locus YLL041C, strain sdh2, stronger effect = lower value 0.99 | locus YLR027C, strain aat2, stronger effect = lower value 0.978 | locus YLR039C, strain RIC1, stronger effect = lower value 0.936 | locus YLR058C, strain SHM2, stronger effect = lower value 1.01 | locus YLR102C, strain apc9, stronger effect = lower value 1.02 | locus YLR113W, strain HOG1, stronger effect = lower value 0.968 | locus YLR221C, strain rsa3, stronger effect = lower value 0.921 | locus YLR258W, strain gsy2, stronger effect = lower value 0.958 | locus YLR262C, strain YPT6, stronger effect = lower value 0.99 | locus YLR268W, strain sec22, stronger effect = lower value 0.978 | locus YLR320W, strain mms22, stronger effect = lower value 0.891 | locus YLR330W, strain CHS5, stronger effect = lower value 1.02 | locus YLR342W, strain FKS1 (second series), stronger effect = lower value 1.02 | locus YLR342W, strain FKS1, stronger effect = lower value 1.01 | locus YLR357W, strain rsc2, stronger effect = lower value 1.09 | locus YLR370C, strain arc18, stronger effect = lower value 0.975 | locus YLR371W, strain rom2, stronger effect = lower value 1.02 | locus YLR384C, strain iki3, stronger effect = lower value 1.03 | locus YLR418C, strain cdc73, stronger effect = lower value 0.917 | locus YML016C, strain PPZ1, stronger effect = lower value 1.01 | locus YML032C, strain rad52, stronger effect = lower value 1.01 | locus YML120C, strain ndi1, stronger effect = lower value 0.95 | locus YML124C, strain tub3, stronger effect = lower value 1.01 | locus YMR058W, strain fet3, stronger effect = lower value 0.994 | locus YMR078C, strain ctf18, stronger effect = lower value 1.01 | locus YMR125W, strain sto1, stronger effect = lower value 1.05 | locus YMR129W, stronger effect = lower value 1 | locus YMR205C, strain PFK2, stronger effect = lower value 0.929 | locus YMR223W, strain ubp8, stronger effect = lower value 1 | locus YMR231W, strain pep5, stronger effect = lower value 0.983 | locus YMR307W, strain GAS1, stronger effect = lower value 1 | locus YNL067W, strain RPL9B, stronger effect = lower value 0.987 | locus YNL128W, strain TEP1, stronger effect = lower value 0.995 | locus YNL183C, strain NPR1, stronger effect = lower value 0.886 | locus YNL209W, strain ssb2, stronger effect = lower value 0.979 | locus YNL233W, strain BNI4, stronger effect = lower value 0.976 | locus YNL248C, strain rpa49, stronger effect = lower value 1.06 | locus YNL250W, strain rad50, stronger effect = lower value 1.02 | locus YNL271C, strain bni1, stronger effect = lower value 1.02 | locus YNL298W, strain CLA4, stronger effect = lower value 1.01 | locus YNL307C, strain MCK1, stronger effect = lower value 0.962 | locus YNL322C, strain KRE1 (second series), stronger effect = lower value 0.991 | locus YNL322C, strain KRE1, stronger effect = lower value 1 | locus YNR049C, strain mso1, stronger effect = lower value 1.01 | locus YNR052C, strain pop2, stronger effect = lower value 1.01 | locus YOL006C, strain TOP1, stronger effect = lower value 0.944 | locus YOL012C, strain htz1 0.818 | locus YOL147C, strain pex11, stronger effect = lower value 1.03 | locus YOR001W, strain rrp6, stronger effect = lower value 0.967 | locus YOR061W, strain CKA2, stronger effect = lower value 1 | locus YOR069W, strain VPS5, stronger effect = lower value 1 | locus YOR070C, strain gyp1, stronger effect = lower value 0.961 | locus YOR080W, strain dia2, stronger effect = lower value 0.994 | locus YOR083W, strain WHI5, stronger effect = lower value 0.969 | locus YOR106W, strain vam3, stronger effect = lower value 0.974 | locus YOR136W, strain idh2, stronger effect = lower value 1.01 | locus YOR144C, strain elg1, stronger effect = lower value 1 | locus YOR184W, strain ser1, stronger effect = lower value 0.952 | locus YOR231W, strain MKK1, stronger effect = lower value 0.94 | locus YOR265W, strain rbl2, stronger effect = lower value 0.973 | locus YOR270C, strain vph1, stronger effect = lower value 0.853 | locus YOR290C, strain snf2, stronger effect = lower value 0.985 | locus YOR316C, strain cot1, stronger effect = lower value 1.01 | locus YPL051W, strain arl3, stronger effect = lower value 0.963 | locus YPL055C, strain LGE1, stronger effect = lower value 0.942 | locus YPL078C, strain atp4, stronger effect = lower value 1.03 | locus YPL106C, strain sse1, stronger effect = lower value 0.977 | locus YPL240C, strain hsp82, stronger effect = lower value 0.975 | locus YPL241C, strain CIN2, stronger effect = lower value 1.01 | locus YPL256C, strain CLN2, stronger effect = lower value 0.942 | locus YPR119W, strain clb2, stronger effect = lower value 1.01 | locus YPR141C, strain kar3, stronger effect = lower value 1.04 | locus YPR163C, strain tif3, stronger effect = lower value 0.933 | locus YPR167C, strain met16, stronger effect = lower value 1 | strain wtn01, stronger effect = lower value 1.03
active: locus YBR009C, strain hhf1, stronger effect = lower value 0.892 | locus YER110C, stronger effect = lower value 1.11 [resistant] | locus YJL164C, strain tpk1, stronger effect = lower value 0.917 | locus YLR262C, strain YPT6 (second series), stronger effect = lower value 0.83 | locus YNL071W, strain lat1, stronger effect = lower value 0.894
